The campaign covered roughly 52,000 compounds. About 4,300 (8.3%) were called active. Rule as the data show it: active = survival mostly below about 52% (no sharp cut-off); inactive = mostly above about 56%. Only a selection was taken, and actives are over-represented in it overall.
Test system: DeltatarO mutant
Assay: S. aureus survival, RN4220 and DeltatarO strains – OD600, teichoic acid synthesis inhibitors, primary screen (AID 463173)
Settings: S. aureus RN4220 wild type/DeltatarO growth, OD600, 18 h, active compounds read low, screened at 18.75 µg/mL (by protocol)

**Q.** For `COc1ccccc1NC(=O)c1cnn(-c2ccccc2)c1-n1cccc1`, which survival is on record?
**A.** 93% (inactive)

**Q.** Which survival does the source give for `O=C(Nc1ccc(F)cc1F)c1ccc(-n2cnnc2)cc1` here?
**A.** 73% (inactive)

**Q.** `COc1ccc(-n2nc3ccc(NC(=O)COc4ccc(C)c(C)c4)cc3n2)cc1` was tested. Which survival did it give?
**A.** 56% (inactive)

**Q.** Which survival does the source give for `Cc1ccccc1CNC(=O)C(=O)NCC(c1ccco1)S(=O)(=O)c1cccs1` (configuration not stated) here?
**A.** 70% (inactive)

**Q.** Which survival does the source give for `OCCN(Cc1ccccc1)Cc1ccccc1O` here?
**A.** 102% (inactive)

**Q.** For `O=C(Cn1cc(SCc2c(F)cccc2Cl)c2ccccc21)N1CCCC1`, which survival is on record?
**A.** 74% (inactive)

**Q.** `Cc1ccccc1C1=CCN(c2ncc(NC(=O)c3ccc(Cl)cc3)cc2C(=O)O)CC1` was tested. Which survival did it give?
**A.** 95% (inactive)

**Q.** Which survival does the source give for `O=C(NCc1ccccc1)c1c2c(nc3ccccc13)C(=O)N(C1CCCCC1)C2` here?
**A.** 69% (inactive)

**Q.** For `CCCCNC(=O)C1CCCN(Cc2nc(-c3ccc(Cl)cc3)oc2C)C1` (configuration not stated), which survival is on record?
**A.** 77% (inactive)

**Q.** Which survival does the source give for `COc1ccc(Nc2ncc(C(=O)N3CCN(c4cccc(Cl)c4)CC3)c3ccccc23)cc1` here?
**A.** 62% (inactive)

**Q.** `Cc1cc(NC(=O)c2cc(-c3ccc(Cl)cc3)on2)nn1Cc1ccc(Cl)cc1` was tested. Which survival did it give?
**A.** 140% (inactive)

**Q.** With `CCOc1ccc(CCNS(=O)(=O)c2cc(Br)cc3c2N(C(C)=O)CC3)cc1OCC` as the compound, how does the survival read?
**A.** 103% (inactive)

**Q.** How did the survival turn out when `O=C(Cn1c(SCCOc2ccccc2)nc2ccccc21)N1CCOCC1` was run?
**A.** 47% (inactive)

**Q.** `CCC1(C)Cc2c(sc3nc(SC)n(-c4ccc(C)cc4)c(=O)c23)CO1` (configuration not stated) was tested. Which survival did it give?
**A.** 33% (active)

**Q.** With `COc1ccc(CCC(=O)NCCc2csc(-c3ccc(C(F)(F)F)cc3)n2)cc1` as the compound, how does the survival read?
**A.** 73% (inactive)

**Q.** With `COc1ccc(NC(=O)CCCN2C(=O)C(c3ccccc3)Oc3cccnc32)c(OC)c1` (configuration not stated) as the compound, how does the survival read?
**A.** 81% (inactive)

**Q.** `CCOc1ccc(CNC(=O)CCCn2c(=O)c3cccn3c3ccc(F)cc32)cc1` was tested. Which survival did it give?
**A.** 41% (active)

**Q.** With `CCN(CC)C(=O)c1sc2c(c1C)c(=O)n(-c1ccc(Cl)c(Cl)c1)c(=O)n2CC(=O)Nc1cccc(OC)c1` as the compound, how does the survival read?
**A.** 70% (inactive)

**Q.** How did the survival turn out when `Cc1cccc(CNC(=O)c2ccc3oc(=O)n(Cc4ccccc4)c3c2)c1` was run?
**A.** 76% (inactive)

**Q.** With `Cc1ccc(CNC(=O)c2c[nH]n3c(=O)c(Cc4ccc(F)cc4Cl)c(C)nc23)cc1` as the compound, how does the survival read?
**A.** -13% (active)

**Q.** Which survival does the source give for `COc1cccc(NC(=O)CN(C)S(=O)(=O)c2cccs2)c1` here?
**A.** 108% (inactive)

**Q.** With `CC(C)c1c(O)nc(SCCN2CCOCC2)[nH]c1=O` as the compound, how does the survival read?
**A.** 92% (inactive)
